{
  "source": "PubChem BioAssay (NCATS)",
  "note": "Records with an inconclusive call do not appear. Active and inactive are the calls of the source. Calls come from the whole dose curve; as a rule, active = well fitted inhibition curve with a large enough effect; inconclusive = small, poorly fitted or top-dose-only effect; inactive = flat fitted curve, though single readings scatter. % is set by controls: 0 for no effect and ±100 for the full control effect; potency is the fitted concentration of half-maximal effect.",
  "data": [
    {"target": "Voltage-gated inwardly rectifying potassium channel KCNH2 (Homo sapiens) (UniProt Q12809)", "sequence (Q12809 whole entry, looked up)": "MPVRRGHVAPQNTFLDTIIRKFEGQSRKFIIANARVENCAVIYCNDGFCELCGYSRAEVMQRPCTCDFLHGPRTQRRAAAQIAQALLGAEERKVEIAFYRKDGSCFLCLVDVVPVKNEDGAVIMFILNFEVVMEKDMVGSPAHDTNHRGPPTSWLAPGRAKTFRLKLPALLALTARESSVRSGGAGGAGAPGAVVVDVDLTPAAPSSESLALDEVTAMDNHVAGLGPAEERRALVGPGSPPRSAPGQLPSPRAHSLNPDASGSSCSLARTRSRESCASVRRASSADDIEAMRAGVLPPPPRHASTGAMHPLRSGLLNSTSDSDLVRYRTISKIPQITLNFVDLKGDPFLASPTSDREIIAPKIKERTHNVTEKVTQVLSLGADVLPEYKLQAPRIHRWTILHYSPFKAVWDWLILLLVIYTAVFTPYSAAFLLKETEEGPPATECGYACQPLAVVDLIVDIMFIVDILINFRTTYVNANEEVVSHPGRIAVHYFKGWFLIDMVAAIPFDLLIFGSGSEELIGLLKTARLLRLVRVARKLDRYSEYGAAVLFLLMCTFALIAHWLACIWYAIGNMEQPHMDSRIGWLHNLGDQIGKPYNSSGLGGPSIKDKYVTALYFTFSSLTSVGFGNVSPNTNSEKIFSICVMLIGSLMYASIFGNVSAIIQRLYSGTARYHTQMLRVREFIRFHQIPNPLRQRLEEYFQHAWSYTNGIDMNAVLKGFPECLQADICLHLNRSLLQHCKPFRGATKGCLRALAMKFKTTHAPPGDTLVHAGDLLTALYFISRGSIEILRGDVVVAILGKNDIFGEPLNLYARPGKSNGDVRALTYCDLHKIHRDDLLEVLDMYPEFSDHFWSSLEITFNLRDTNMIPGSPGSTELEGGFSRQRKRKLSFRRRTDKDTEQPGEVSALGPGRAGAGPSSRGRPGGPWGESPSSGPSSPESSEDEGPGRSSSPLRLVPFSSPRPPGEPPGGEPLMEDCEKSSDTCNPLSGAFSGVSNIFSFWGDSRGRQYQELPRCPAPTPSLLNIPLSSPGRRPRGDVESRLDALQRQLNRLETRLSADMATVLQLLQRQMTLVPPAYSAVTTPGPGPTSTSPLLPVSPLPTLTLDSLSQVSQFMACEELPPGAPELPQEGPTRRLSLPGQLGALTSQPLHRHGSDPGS", "assay": "qHTS Assay for Small Molecule Inhibitors of the Human hERG Channel Activity (AID 588834);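 note: lower thallium flux fluorescence means stronger hERG block; nearly all actives have a fitted effect of over 50% in size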; for activity change, negative = inhibition: top concentration of the series differs between compounds", "settings": "U2OS BacMam hERG, FluxOR thallium flux fluorescence; series mostly up to 46.1 µM; activity change, negative = inhibition: at the top concentration", "method_in_brief": "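Cells were infected with hERG-BacMam virus for 4 hrs at room temperature, grown overnight, then seeded at 2000/well. After dye loading and roughly 10 min compound treatment, thallium influx was triggered and fluorescence recorded.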", "values": [
      {"smiles": "CCc1ccc(S(=O)(=O)O)cc1", "activity change, negative = inhibition": "12.4% (inactive)"},
      {"smiles": "Nc1nc(=O)n([C@@H]2CS[C@H](CO)O2)cc1F", "activity change, negative = inhibition": "-9.44% (inactive)"},
      {"smiles": "CC(=O)[C@H]1CC[C@H]2[C@@H]3C=CC4=CC(=O)CC[C@@]4(C)[C@H]3CC[C@]12C", "activity change, negative = inhibition": "8.04% [at 20.6 µM] (inactive)"},
      {"smiles": "CCCCCCCCCCCCCCCCCC[N+](C)(C)CCC[Si](OC)(OC)OC", "activity change, negative = inhibition": "0.36% (inactive)"},
      {"smiles": "CN1c2c(nc(N)[nH]c2=O)NCC1CNc1ccc(C(=O)NC(CCC(=O)O)C(=O)O)cc1", "note": "(stereo not drawn)", "activity change, negative = inhibition": "10.3% (inactive)"},
      {"smiles": "CC(C)[C@@H](C)/C=C/[C@@H](C)[C@H]1CC[C@H]2/C(=C/C=C3\\C[C@@H](O)CC[C@@H]3C)CCC[C@]12C", "activity change, negative = inhibition": "16.1% (inactive)"},
      {"smiles": "CCCC(=O)O", "activity change, negative = inhibition": "29.4% (inactive)"},
      {"smiles": "O=C(O)CCC/C=C\\C[C@@H]1[C@@H](/C=C/[C@@H](O)COc2cccc(C(F)(F)F)c2)[C@H](O)C[C@@H]1O", "activity change, negative = inhibition": "-8.02% (inactive)"},
      {"smiles": "CO/N=C(\\C(=O)N[C@@H]1C(=O)N2C(C(=O)[O-])=C(C[n+]3ccc(N)n3CCO)CS[C@H]12)c1csc(N)n1", "activity change, negative = inhibition": "13.6% (inactive)"},
      {"smiles": "CC12CCC(C1)C(C)(C)C2=O", "note": "(stereo not drawn)", "activity change, negative = inhibition": "2.18% (inactive)"},
      {"smiles": "CCCC1C(=O)N2C(N(C)C)=Nc3ccc(C)cc3N2C1=O", "note": "(stereo not drawn)", "activity change, negative = inhibition": "-2.03% [at 20.6 µM] (inactive)"},
      {"smiles": "Cc1cccc(C)c1Nc1ncccc1C(=O)O", "activity change, negative = inhibition": "-14.1% (inactive)"},
      {"smiles": "CCCCC[C@H](O)/C=C/[C@H]1[C@H](O)CC(=O)[C@@H]1CCCCCCC(=O)O", "activity change, negative = inhibition": "22.1% [at 20.6 µM] (inactive)"},
      {"smiles": "NC(=O)[C@@H]1CCCN1C(=O)[C@H](Cc1cnc[nH]1)NC(=O)[C@@H]1CCC(=O)N1", "activity change, negative = inhibition": "2.17% (inactive)"},
      {"smiles": "CC(C)C[C@H](NC(=O)[C@@H](COC(C)(C)C)NC(=O)[C@H](Cc1ccc(O)cc1)NC(=O)[C@H](CO)NC(=O)[C@H](Cc1c[nH]c2ccccc12)NC(=O)[C@H](Cc1cnc[nH]1)NC(=O)[C@@H]1CCC(=O)N1)C(=O)N[C@@H](CCCN=C(N)N)C(=O)N1CCC[C@H]1C(=O)NNC(N)=O", "activity change, negative = inhibition": "15.7% (inactive)"},
      {"smiles": "FCOC(C(F)(F)F)C(F)(F)F", "activity change, negative = inhibition": "-5.97% (inactive)"},
      {"smiles": "COc1cc2c(cc1OC)[C@@H](Cc1cc(OC)c(OC)c(OC)c1)[N+](C)(CCCOC(=O)CC/C=C/CCC(=O)OCCC[N+]1(C)CCc3cc(OC)c(OC)cc3[C@H]1Cc1cc(OC)c(OC)c(OC)c1)CC2", "note": "(stereo partly drawn)", "activity change, negative = inhibition": "3.85% (inactive)"},
      {"smiles": "CS(=O)(=O)OCC(O)C(O)COS(C)(=O)=O", "note": "(stereo not drawn)", "activity change, negative = inhibition": "2.55% (inactive)"},
      {"smiles": "CC[C@H](C)[C@@H]1NC(=O)[C@H](Cc2ccc(O)cc2)NC(=O)[C@@H](N)CSSC[C@@H](C(=O)N2CCC[C@H]2C(=O)N[C@@H](CC(C)C)C(=O)NCC(N)=O)NC(=O)[C@H](CC(N)=O)NC(=O)[C@H](CCC(N)=O)NC1=O", "activity change, negative = inhibition": "22.5% (inactive)"},
      {"smiles": "CCN1\\C(=C/C=C/C=C/c2sc3ccccc3[n+]2CC)Sc2ccccc21", "Potency": "11.2 µM (active)"},
      {"smiles": "CC1=C(/C=C/C(C)=C/C=C/C(C)=C/C=C/C=C(C)/C=C/C=C(C)/C=C/C2=C(C)C[C@@H](O)CC2(C)C)C(C)(C)C[C@H](O)C1", "activity change, negative = inhibition": "-6.39% (inactive)"},
      {"smiles": "CC1=C(/C=C/C(C)=C/C=C/C(C)=C/C(=O)Oc2c(C)c(C)c3c(c2C)CC[C@@](C)(CCC[C@H](C)CCC[C@H](C)CCCC(C)C)O3)C(C)(C)CCC1", "activity change, negative = inhibition": "12.8% (inactive)"},
      {"smiles": "COc1ccc2cc([C@H](C)CO)ccc2c1", "activity change, negative = inhibition": "6.8% (inactive)"},
      {"smiles": "CC1(C)[C@H]2CC[C@]1(C)[C@H](O)C2", "activity change, negative = inhibition": "29% (inactive)"},
      {"smiles": "CSc1nc2cc(Oc3cccc(Cl)c3Cl)c(Cl)cc2[nH]1", "Potency": "31.6 µM (active)"},
      {"smiles": "CN1CCCC(CN2c3ccccc3Sc3ccccc32)C1", "note": "(stereo not drawn)", "Potency": "12.6 µM (active)"},
      {"smiles": "CCOc1ccc(NC(=S)Nc2ccc(OCC)cc2)cc1", "activity change, negative = inhibition": "2.09% (inactive)"},
      {"smiles": "NC(N)=NCC1COC2(CCCCC2)O1", "note": "(stereo not drawn)", "activity change, negative = inhibition": "-3.48% [at 20.6 µM] (inactive)"},
      {"smiles": "CCCCC(=O)O[C@H]1CC[C@H]2[C@@H]3CCc4cc(O)ccc4[C@H]3CC[C@]12C", "activity change, negative = inhibition": "-14.4% (inactive)"},
      {"smiles": "C=CC1=C(C(=O)O)N2C(=O)[C@@H](NC(=O)/C(=N\\O)c3csc(N)n3)[C@H]2SC1", "note": "(stereo in doubt)", "activity change, negative = inhibition": "-3.52% (inactive)"},
      {"smiles": "Cc1ccc(C(C)(C)c2ccc(C)cc2)cc1", "activity change, negative = inhibition": "-27.3% (inactive)"},
      {"smiles": "CN1C(C(=O)Nc2ccccn2)C(=O)c2sc(Cl)cc2S1(=O)=O", "note": "(stereo not drawn)", "activity change, negative = inhibition": "-0.936% (inactive)"},
      {"smiles": "CCc1cn([C@H]2C[C@H](O)[C@@H](CO)O2)c(=O)[nH]c1=O", "activity change, negative = inhibition": "3.36% (inactive)"},
      {"smiles": "O=S(=O)(O)CC(S)CS", "note": "(stereo not drawn)", "activity change, negative = inhibition": "21.4% (inactive)"},
      {"smiles": "O=C1NCCN1c1ncc([N+](=O)[O-])s1", "activity change, negative = inhibition": "14.4% [at 20.6 µM] (inactive)"},
      {"smiles": "C#C[C@]1(O)CC[C@H]2[C@@H]3CCC4=C(CCC(=O)C4)[C@H]3CC[C@@]21C", "activity change, negative = inhibition": "16.2% [at 20.6 µM] (inactive)"},
      {"smiles": "CN[C@@H]1[C@@H](O)[C@@H](O[C@@H]2[C@@H](O)[C@H](O[C@H]3O[C@H](CN)[C@@H](O)[C@H](O)[C@H]3O)[C@@H](N)C[C@H]2NC(=O)C(O)CN)OC[C@]1(C)O", "note": "(stereo partly drawn)", "activity change, negative = inhibition": "16.3% (inactive)"},
      {"smiles": "C=CC1=C(C(=O)O)N2C(=O)[C@@H](NC(=O)/C(=N/OCC(=O)O)c3csc(N)n3)[C@H]2SC1", "note": "(stereo in doubt)", "activity change, negative = inhibition": "1.33% [at 20.6 µM] (inactive)"}
    ]}
  ]
}
